SRC2 inh: human SRC2 (NCOA2) inhibition | Q15596 | 370,000 compounds, 0.17% hits | AID 651957 | HEK293 GAL4-SRC2 luciferase reporter, luminescence | inhibition, % at 9 µM;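 active = inhibition above the mean inhibition of all tested compounds plus 3 SD, set per campaign, cut at about 52% in these data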;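 also: 0% = DMSO treated cells and 100% = cells given Gossypol at 36 µM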
COUP-TFII inh: NR2F2 (human) inhibition, primary screen; inhibition, % at 8.6 µM; HEK293T NGFI-A luciferase reporter, luminescence; 370,000 compounds, 0.7% hits;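 active = inhibition above a per-plate cutoff, mean inhibition of test wells between control levels plus 3 SD, cut at about 38% in these data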;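 also: cells cotransfected with COUP-TFII expression vector driving the NGFI-A reporter; 0% = median of COUP-TF2 test wells and 100% = reporter-only cells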
GalR3 antagonist: blocks the human galanin receptor 3 | O60755 | HEK293 GalR3-CNG cAMP membrane potential fluorescence; galR3 body fused to GalR1 C-terminus | inhibition, % at 3 µM | 360,000 compounds, 0.44% hits | AID 651719;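 active = inhibition above the screen-wide average plus 3 SD, cut at about 13% in these data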;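 also: forskolin and galanin both at EC90 stimulate the cells; cAMP rise reported by CNG channel membrane potential dye signal; 0% = forskolin plus galanin with DMSO and 100% = forskolin alone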
NCOA1 inh: inhibits human SRC1 coactivator | Q15788 | HEK293 GAL4-SRC1 luciferase reporter, luminescence | inhibition, % at 3.6 µM | 360,000 compounds, 0.12% hits | AID 588354;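 active = inhibition above the campaign mean plus 3 SD, with each screening campaign given its own cutoff, cut at about 60% in these data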;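 also: 0% = DMSO treated cells and 100% = gossypol at 36 µM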
LRH-1 inv ag: suppresses constitutive activity of human LRH-1; inhibition, % at 3.6 µM; 360,000 compounds, 0.13% hits; HEK293T StAR-luciferase reporter, LRH-1 transfected, 24 h; O00482; AID 602396;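 active = inhibition above the mean inhibition of all tested compounds plus 3 SD, cut at about 73% in these data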;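 also: 0% = DMSO wells and 100% = reporter-only cells lacking LRH-1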
SRC3 inh: human NCOA3 inhibition | HEK293 GAL4-SRC3 luciferase reporter, luminescence | inhibition, % at 3.6 µM | 360,000 compounds, 0.17% hits | AID 588352;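 active = inhibition above a per-campaign cutoff, the mean of all compounds plus 3 SD, cut at about 60% in these data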;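 also: 0% = DMSO-treated cells and 100% = gossypol-treated cells at 36 µM; higher means less SRC3-driven luciferase light from the GAL4 reporter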
VP16 Luc counter: inhibits VP16 reporter, flagging COUP-TFII antagonist hits; shares compounds with COUP-TFII inh; HEK293 Gal4-VP16 luciferase reporter, luminescence; inhibition, % at 8.5 µM; 2,500 compounds, 25% hits; AID 687007; in the data active = inhibition above about 13%
NR2F2 inh conf: confirmation of human COUP-TFII (NR2F2) inhibitors; inhibition, % at 8.5 µM; shares compounds with COUP-TFII inh; HEK293 NGFI-A luciferase reporter, luminescence; 2,500 compounds, 45% hits;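 active = mean inhibition over three repeats above a set limit taken from the earlier primary screen, cut at about 38% in these data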;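 also: 100% = cells given the luciferase reporter alone without the COUP-TF2 vector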
* hit, by the source's call; / = not tested or not shown; ! = not active in a repeat. An excerpt weighted towards active compounds, which were near 1.1% of everything screened.

SMILES | SRC2 inh | COUP-TFII inh | GalR3 antagonist | NCOA1 inh | LRH-1 inv ag | SRC3 inh | VP16 Luc counter | NR2F2 inh conf
O=C(CSc1ncnc2ccccc12)Nc1ccc2c(c1)OCCO2 | 12.3 | -15.8 | 0.3 | -14.4 | -7.4 | -2.9 | / | /
COc1ccc(-c2cn3c(C)c(C(=O)N4CCN(c5ccc(F)cc5)CC4)sc3n2)cc1 | -1.2 | 1.2 | / | 9.2 | -0.8 | 2.0 | / | /
COC(=O)C1=C(C)N(Cc2ccccc2C(F)(F)F)C(=NCc2cc(OC)c(OC)c(OC)c2)NC1c1ccc(Cl)cc1 (stereo not drawn) | 0.5 | 41.0* | -3.1 | / | / | / | -9.7 | -0.5
O=C(NC1CCCCN(Cc2cccc(Cl)c2)C1=O)c1ccc(COc2ccccc2)cc1 (stereo not drawn) | 18.5 | 48.3* | / | / | / | / | 0.7 | 36.1
Clc1ccc(-n2ncc3c(NCCN4CCOCC4)ncnc32)cc1 | 37.1 | 55.6* | 3.1 | 42.0 | 43.2 | 57.9 | -29.1 | 48.2*
COc1ccccc1CNC(=O)[C@H](C)NC(=O)[C@@H]1Cc2ccccc2CN1 | -17.0 | -16.1 | 8.8 | 11.1 | 5.4 | 5.3 | / | /
CCC(=O)N1CCN(c2ccc(NC(=S)NC(=O)COc3ccccc3)cc2)CC1 | -2.5 | 15.0 | -6.2 | 1.9 | 6.7 | 8.8 | / | /
COC(=O)[C@]12C[C@H](CC(=O)NCc3cccc4ccccc34)C(=O)N(Cc3ccc4c(c3)OCO4)C1=C[C@H](C(C)C)O[C@@H]2C1CC1 | -0.8 | 5.0 | / | / | / | / | / | /
CCC(C(=O)Nc1ccccc1N1CCCC1)c1cccc(Cl)c1 (stereo not drawn) | 9.6 | -2.5 | / | / | / | / | / | /
Cc1cc(C(F)(F)F)c(C#N)c(SCC(=O)Nc2nc3ccccc3s2)n1 | 10.2 | 56.1* | 0.1 | 20.4 | 32.2 | 40.6 | 20.8* | 56.5*
CCN(CC)C(=O)CC[C@H]1CC[C@]2(CCCN(Cc3cccnc3)C2)O1 | 7.6 | 13.8 | / | / | / | / | / | /
CCN=c1scc(-c2ccc3c(c2)NC(=O)CO3)n1N=C1CCCC1 | 2.9 | 47.5*! | -7.6 | 22.4 | 22.1 | 16.8 | -3.9 | 52.7*
CC(=O)c1cccc(NS(=O)(=O)c2ccc(-c3cnc(C4CC4)o3)cc2)c1 | 15.4 | 44.4* | 3.7 | 16.1 | 36.8 | 27.7 | 2.7 | 47.1*
CC(=O)O[C@@H]1CCC[C@@]2(C(=O)N(Cc3ccccc3)c3ccc(-c4c(C)noc4C)cc32)[C@H]1NC(=O)CCc1ccccc1 | -5.3 | -1.6 | / | / | / | / | / | /
COc1ccc(NC(=O)c2cc3c(s2)CCC(C)C3)cc1S(=O)(=O)N1CCOCC1 (stereo not drawn) | 12.9 | 60.2* | -3.1 | 25.1 | 22.6 | 22.4 | -16.0 | 28.1
Brc1ccc(-c2c[n+]3c(n2-c2ccccc2)SCC3)cc1 | 8.5 | 17.9 | -4.5 | 8.9 | 2.5 | 11.5 | / | /
CCN(CC)S(=O)(=O)c1ccc(/C=C/C(=O)O)cc1 | 22.7 | 2.8 | -2.6 | 0.7 | -0.2 | 3.1 | / | /
CC(C)(C)c1ccc(C(=O)O/N=C(\N)c2ccccn2)cc1 | 86.3* | 95.5* | -5.3 | 89.7* | 88.3* | 88.4* | 73.5* | 101.5*
COC(=O)[C@]12C=CCN1[C@@H](c1ccc(OC)c(OC)c1)c1c(c3ccccc3n1S(=O)(=O)c1ccc(C)cc1)C2 | 2.0 | 12.5 | / | / | / | / | / | /
COCCn1c(C)c(C)c2c(NCCc3ccccc3)ncnc21 | 11.8 | 46.8* | -6.1 | 23.1 | 22.8 | 26.3 | 9.6 | 64.1*
CCS(=O)(=O)c1ncc(Cl)c(C(=O)Nc2ccc(S(=O)(=O)N3CCC(C)CC3)cc2)n1 | 51.4 | 48.3* | -10.4 | -52.6 | -27.1 | -23.9 | 76.3* | 62.9*
CN(C)c1ccc(C#Cc2ccc3cc(CCO)oc(=O)c3c2)cc1 | / | / | / | -110.8 | -20.1 | -129.9 | / | /
Cc1ccc2c(c1)C(CS(=O)(=O)NCC(C)C)NC2 (stereo not drawn) | -1.9 | 0.3 | / | / | / | / | / | /
CC(=O)Nc1ccc(CN(C)c2c(C)nc3ccc(C(=O)N4CCN(C(=O)c5ccco5)CC4)cn23)cc1 | -9.3 | 0.0 | -1.7 | -0.8 | -18.3 | -11.2 | / | /
CC(=O)Nc1ccc(SCC(=O)c2cc(C)n(Cc3cccs3)c2C)cc1 | 30.6 | 66.8* | 2.1 | 44.3 | 52.9 | 39.4 | 12.1 | 73.2*
SMILES | SRC2 inh | COUP-TFII inh | GalR3 antagonist | NCOA1 inh | LRH-1 inv ag | SRC3 inh | VP16 Luc counter | NR2F2 inh conf
C=CCOc1ccc(CN(C)C(=O)CNC(=O)c2ccc(-c3ccccc3)cc2)cc1 | 12.2 | 46.6* | -6.2 | 1.3 | 21.5 | 5.7 | 1.1 | 35.8
O=C(c1ccc(Cl)cc1)C1CCN(c2ncnc3sccc23)CC1 | / | 69.0* | / | / | / | / | 0.0 | 55.8*
CCOc1ccc(CCNC(=O)c2cc3sccc3n2CC)cc1OC | 12.0 | 56.7* | / | / | / | / | -10.2 | 19.7
O=C1C(N2CCOCC2)=C(n2nnc3ccccc32)C(=O)c2ccccc21 | 58.1* | 39.3* | -5.2 | -19.6 | 19.8 | 24.7 | 18.8* | 31.2
CCOc1ccc(NC(=O)NCCCn2c(C)nc3cc(C)c(C)cc32)cc1 | -8.8 | 11.4 | -4.7 | -20.6 | 17.9 | 15.8 | / | /
Cc1ccc(/C=C2\SC(=S)N(CCCC(=O)NNC(=O)c3ccccc3O)C2=O)cc1 | 87.5* | 70.0* | 3.0 | 52.9 | 24.0 | 58.0 | 23.1* | 38.5*
Cc1cc(CNC[C@H]2O[C@@H](n3ccc(=O)[nH]c3=O)[C@H](O)[C@@H]2O)no1 | 3.9 | -30.7 | -7.4 | 4.8 | 3.1 | -11.0 | / | /
COC(=O)C[C@H]1CC[C@@H]2[C@@H](COc3ccc(NC(=O)c4ccccc4)cc3C(=O)N2C)O1 | -2.3 | -1.3 | / | / | / | / | / | /
Nc1nc(F)nc2c1ncn2[C@@H]1O[C@H](CO)[C@@H](O)[C@H]1O | 69.0* | 81.8* | -8.2 | 88.2* | 101.9* | 92.4* | 54.7* | 65.4*
CCN(CC)S(=O)(=O)c1ccc(NC(=O)Nc2cccc(C(F)(F)F)c2)cc1 | 49.1 | 75.4* | 0.7 | 9.2 | 19.1 | 24.7 | -6.9 | 7.2
C[C@H]1CN([C@@H](C)CO)C(=O)CCCn2cc(nn2)CO[C@@H]1CN(C)S(=O)(=O)c1ccccc1F | 9.2 | 9.6 | -3.0 | / | / | / | / | /
CN(CC(=O)Nc1cccc(F)c1)C(=O)c1cccc(S(=O)(=O)N2CCN(c3ccc(F)cc3)CC2)c1 | 28.2 | 42.2* | -7.5 | 5.2 | -17.2 | 15.2 | 4.5 | 13.5
CCCn1c(C)cc(C(=O)CN2C(=O)c3ccccc3S2(=O)=O)c1C | 81.8* | 85.2* | -4.6 | 75.1* | 80.9* | 72.6* | 77.4* | 90.5*
CCCCOc1ccc(C)cc1CN(CCO)CCO | -20.2 | 6.9 | -3.8 | -14.4 | -6.0 | 3.0 | / | /
Cc1cc(C(=O)COC(=O)c2cccnc2Cl)c(C)n1CC1CCCO1 (stereo not drawn) | 47.0 | 62.7* | -3.0 | 57.5 | 40.7 | 60.9 | -21.6 | 55.5*
Cc1cc2c([nH]c3ccccc32)c2c1OC(C)(C)C=C2 | -63.3 | -83.1 | 0.7 | -52.7 | -68.3 | -61.3 | / | /

From PubChem BioAssay
